Bioassay records (PubChem BioAssay)
In the library only some 3.4% were active in any assay of this set; here they are far more common.
FXN GAA850 act: activators of GAA850 frataxin (FXN) promoter; HEK293 lucGAA850 FXN promoter luciferase reporter, 24 h; percent of 10 µM SAHA response; activation, % at 6 µM; actives 0.56% (n = 360,000);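 active means activation above the average of all compounds screened plus 3 SD, cutoff fixed separately per campaign, cut at about 7.5% in these data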;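 further: 0% = DMSO wells and 100% = 10 µM SAHA wells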
Cardio protect: myocardial damage modulation in H9c2 cells | H9c2 cardiomyocytes, H2O2 injury protection, ATPLite, 2 h | protection from H2O2 cell death, % at 20 µM | AID 588492 | actives 0.63% (n = 360,000);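 active means compounds giving at least 50% protection of heart cells from peroxide-induced death in the single-dose screen, raw or plate-pattern-corrected value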;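 further: 0% = DMSO wells with peroxide and 100% = DMSO wells without peroxide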
SMARCA2 act: SMARCA2 function activation, primary screen; activation, % at 9.1 µM; actives 1% (n = 370,000); MG213 cells, MMTV-luciferase reporter, dexamethasone, overnight; in the data active means activation above about 7.8%;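 further: 0% = vehicle wells and 100% = reference activator wells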
NR2F2 inh: blocks human COUP-TFII nuclear receptor. actives 0.7% (n = 370,000). P24468. inhibition, % at 8.6 µM. HEK293T NGFI-A luciferase reporter, luminescence;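 active means inhibition above a per-plate cutoff, mean inhibition of test wells between control levels plus 3 SD, cut at about 38% in these data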;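 further: cells cotransfected with COUP-TFII expression vector driving the NGFI-A reporter; 0% = median of COUP-TF2 test wells and 100% = reporter-only cells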
Target sequence (P24468 whole entry, looked up): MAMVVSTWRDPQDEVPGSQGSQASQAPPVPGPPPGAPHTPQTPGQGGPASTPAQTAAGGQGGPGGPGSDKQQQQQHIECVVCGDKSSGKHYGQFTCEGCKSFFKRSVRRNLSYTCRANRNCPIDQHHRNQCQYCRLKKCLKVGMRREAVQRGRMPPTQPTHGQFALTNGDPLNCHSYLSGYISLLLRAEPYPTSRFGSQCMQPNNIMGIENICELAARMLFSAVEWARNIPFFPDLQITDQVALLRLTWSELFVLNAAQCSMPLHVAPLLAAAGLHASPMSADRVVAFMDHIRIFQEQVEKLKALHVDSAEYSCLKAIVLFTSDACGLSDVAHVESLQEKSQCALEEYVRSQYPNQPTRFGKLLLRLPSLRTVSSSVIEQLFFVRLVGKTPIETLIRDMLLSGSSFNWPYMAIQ
GalR3 antagonist: antagonists of human GalR3. AID 651719. inhibition, % at 3 µM. actives 0.44% (n = 360,000). HEK293 GalR3-CNG cAMP membrane potential fluorescence; galR3 body fused to GalR1 C-terminus;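 active means inhibition above the screen-wide average plus 3 SD, cut at about 13% in these data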;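 further: forskolin and galanin both at EC90 stimulate the cells; cAMP rise reported by CNG channel membrane potential dye signal; 0% = forskolin plus galanin with DMSO and 100% = forskolin alone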
Gli-Sufu antag: blocks Gli-Sufu signaling in a luciferase reporter; actives 0.74% (n = 340,000); inhibition, % at 5 µM; Sufu-KO-LIGHT fibroblasts, Gli luciferase reporter luminescence;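 active means inhibition above about 55%, limit read from the data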;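 further: 0% = DMSO-treated cells and 100% = wells with medium but no cells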
GAA30 counter: GAA30 FXN promoter activation counter-screen | shares compounds with FXN GAA850 act | HEK293 lucGAA30 FXN promoter luciferase, 24 h; DMSO = 0%, 5 µM ipriflavone = 100% | activation, % at 6 µM | actives 66% (n = 1,900) | AID 588350;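 active means mean activation above the mean of solvent-only control wells plus 3 SD, cut at about 22% in these data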;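 further: counterscreen of GAA850 promoter hits where activity marks nonselective or luminescence artifacts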
FXN GAA850 conf: GAA850 FXN promoter activation confirmation | shares compounds with FXN GAA850 act | HEK293 lucGAA850 FXN promoter luciferase reporter, 24 h; 100% = activation by SAHA | activation, % at 6 µM | actives 86% (n = 1,900) | AID 588351;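 active means mean activation above a set limit taken from the primary screen, cut at about 8% in these data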;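 further: 0% = DMSO wells and 100% = 10 µM SAHA wells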
Starred values were filed as active, the others as inactive; . = no result shown.

SMILES	FXN GAA850 act	Cardio protect	SMARCA2 act	NR2F2 inh	GalR3 antagonist	Gli-Sufu antag	GAA30 counter	FXN GAA850 conf
S=C(Nc1ccccc1I)OC1CCC12CCC(c1ccccc1)CC2 (centres undefined)	.	.	.	21	.	.	.	.
CCOC(=O)N1CCN(C(=O)c2ccc3c(c2)N=C(C)c2cc(Cl)ccc2S3)CC1	-1	-1	-2	3	9	36	.	.
O=c1c2c(-c3ccccc3)csc2ncn1/N=C/c1c2ccccc2cc2ccccc12	0	8	-2	-10	-9	11	.	.
COC(=O)C1=C(C)NC(=S)NC1c1ccco1 (centres undefined)	-1	-1	4	-22	-7	-1	.	.
FC(F)Oc1ccccc1/C=N/n1cnc2ccccc21	8.0*	0	4	-33	0	-32	95*	29*
Cc1c(C)n(Cc2ccc(-c3ccccc3C(=O)O)cc2)c2ccc(C(=O)N[C@@H](C)c3ccc([N+](=O)[O-])cc3)cc12	.	.	-2	-9	.	.	.	.
CC(C)N=c1scc(-c2cccs2)n1/N=C/c1ccc(O)c(O)c1O	9.0*	50*	-2	-7	0	-20	49*	23*
S=C(c1ccc(-c2ccccc2Cl)o1)N1CCCCC1	8.6*	-18	-1	-24	-3	-64	113*	39*
CCOc1ccc(CCNC(=O)CN(C)S(=O)(=O)c2cccs2)cc1OCC	1	6	0	-1	-1	13	.	.
CN(c1ccccc1)S(=O)(=O)c1cc(C(=O)OCC(=O)c2c(N)n(C)c(=O)n(C)c2=O)ccc1Cl	-1	7	-2	-1	-5	2	.	.
CC[C@]12c3[nH]c4ccc(OC)cc4c3CCN1C(=O)C(CC(=O)NCC13CC4CC(CC(C4)C1)C3)C[C@@H]2C(=O)N1CCN(C(=O)c2ccco2)CC1 (some centres undefined)	15*	2	.	.	.	0	2	11*
COC(=O)c1nnn(CC(=O)NC(=O)Nc2cccc(C)c2C)c1C(=O)OC	0	-1	-3	-2	-12	6	.	.
COc1cc(/C=N/N(c2ccccc2)c2ccccc2)ccc1O	-1	-23	-1	-2	-11	-13	.	.
COc1ccc(CC(N)c2csc(NC(=O)Nc3ccccc3Oc3ccccc3)n2)cc1 (centres undefined)	8.1*	-28	-2	0	-8	.	2	7
COc1ccc(/C=N/Nc2nc(NCc3ccco3)nc(Nc3ccc(OC)cc3)n2)cc1	-1	1	-1	-1	-2	.	.	.
COc1ccc(CN(C)C(=O)C2CCCN(c3nc4ccccc4o3)C2)cc1 (centres undefined)	.	.	4	14	.	.	.	.
CCCCOC(=O)Nc1nnc(CC)s1	7.7*	1	5	-14	-3	-22	51*	27*
COc1cc(OC)cc(-c2oc(=O)c3cc(OC)c(OC)cc3c2C#CCCO)c1	2	24	1	-17	-4	15	.	.
Cc1ccc2oc(=O)c3cc(C(=O)NCCCN4C(C)CCCC4C)sc3c2c1 (centres undefined)	2	-4	1	-29	-3	28	.	.
O=C(O)CSCC(=O)N1CCN(c2ccnc3cc(Cl)ccc23)CC1	2	12	.	.	.	0	.	.
O=C(N/N=C/c1cccc(O)c1)c1ccc(COc2cccc3cccnc23)cc1	1	-1	-2	6	-3	-10	.	.
CCOC(=O)c1cc(-c2ccccc2)n(CCC(=O)O)c1C	-2	3	-3	10	-3	-6	.	.
Fc1ccc(NC2CCC23CCC(c2ccccc2)CC3)cc1C(F)(F)F (centres undefined)	.	.	.	-3	.	.	.	.
CC(Oc1ccc(C(C)(C)C)cc1)C(=O)NCC(c1ccco1)N1CCCC1 (centres undefined)	8.4*	-12	-3	14	1	2	16	9.6*
CC(C)(C)n1nnnc1C(c1ccc(C(F)(F)F)cc1)N(Cc1ccc(F)cc1)Cc1ccco1 (centres undefined)	8.7*	-18	0	1	1	16	16	14*
SMILES	FXN GAA850 act	Cardio protect	SMARCA2 act	NR2F2 inh	GalR3 antagonist	Gli-Sufu antag	GAA30 counter	FXN GAA850 conf
CN(Cc1cn(Cc2ccccc2)nn1)S(=O)(=O)c1ccccc1Br	.	.	0	-3	.	.	.	.
COc1ccccc1NC(=O)OC[C@@H]1CSCCS(=O)(=O)N1	.	.	-5	2	-3	.	.	.
Cc1ccc(/C=N/NC(=O)C(C)Oc2ccccc2[N+](=O)[O-])s1 (centres undefined)	11*	2	-2	0	-12	-12	26*	5
NNc1ccc(Cl)c(C(=O)O)c1	8.7*	-5	0	11	-4	-41	81*	23*
CCCc1cc(C(=O)Nc2cc(C)ccc2O)no1	10*	-12	5	-69	-6	48	91*	43*
O=[N+]([O-])c1cc(/C=N\O)ccc1Oc1ccc(F)cc1	9.4*	-7	3	1	-4	-19	51*	25*
Cc1cc(C)c(CN2CCC(n3nccc3NC(=O)C3CCOC3)CC2)cc1C (centres undefined)	0	-2	1	4	-1	15	.	.
CCN(CC)S(=O)(=O)c1cc(NC(=O)CSc2nc3c(cc2C#N)C(=O)CC(C)(C)C3)ccc1C	10*	-2	-3	-17	0	38	6	3
CC(C)(C)n1nnnc1C(c1cccs1)N(Cc1ccc(Cl)cc1)CC1CCCO1 (centres undefined)	7.8*	-17	2	6	-9	-8	20	17*
CC1(c2nnnn2Cc2ccccc2)CCCCC(=O)N1Cc1cccs1 (centres undefined)	.	.	0	3	.	.	.	.
Cc1nnn(-c2nonc2N)c1C(=O)N/N=C/c1cccc2ccccc12	1	9	0	-4	-3	-3	.	.
CCOC(=O)c1cnc2c(ccc3ccccc32)c1NCCN(C)C	8.4*	3	3	-30	-10	12	23*	17*
CCc1ccc(NC(=O)CCn2nc(C)c(S(=O)(=O)N3CCCCC3)c2C)cc1	7.6*	-3	-3	8	-3	9	7	8.6*
CC[C@@]1(C(=O)OC)N[C@H](CN(C)C(=O)COc2ccccc2)[C@@H]2C(=O)N(Cc3ccccc3)C(=O)[C@@H]21	9.5*	3	-4	-4	-5	-29	18	7
